Assay outcomes deposited in PubChem by National Center for Advancing Translational Sciences (NCATS).
IMPase Li cell: cell-permeable IMPase inhibitors with lithium potentiation | CHO-M1 cells, IP1 TR-FRET (IP-One), carbachol + lithium | Potency, µM (doses to about 59.4 µM), without a hit: top-dose activity, negative = IMPase inhibition, most hits filed as inhibitors | hit rate 0.35% among 210,000 | AID 1457;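 also: IP1 builds up when IMPase is blocked and the TR-FRET signal falls; potency is read from the fitted curve at half-maximal effect; plate controls were basal vehicle for no effect and high inhibitor control for full effect; nearly all actives have a fitted effect of over 50% in size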
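Steps: plate 2000 CHO-M1 cells per well and culture 16–30 h; add compound and lithium; incubate 30 min, 37C; add d2-IP1 tracer and Eu cryptate anti-IP1 antibody in lysis buffer; read after 10 min at room temperature.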
PNC assembly inh: blocks assembly of the perinucleolar compartment. PC3M PTB-GFP, PNC prevalence imaging, 16 h; active compounds read low. activity change (PNC), negative = inhibition, % at 10 µM. hit rate 3.1% among 140,000. AID 2417;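 active = readout at or below -70, meaning at least 70% loss of cells showing the perinucleolar compartment, a nuclear body marking cancer cells; inconclusive = readout between -30 and a set limit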;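 also: plate controls were DMSO wells for no effect and camptothecin positive control wells for full effect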
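Read-out is percentage of cells bearing a perinucleolar compartment, from automated 20x imaging of fixed, Hoechst-stained PC3M PTB-GFP cells. Cells were seeded 4 h, then exposed 16 h to compound (23 nl of library stock) in duplicate plates.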
IMPase inh: cell-permeable inhibitors of inositol monophosphatase (IMPase). CHO-M1 cells, IP1 accumulation, HTRF TR-FRET ratio. P97697. inhibition (IP1 accumulation), % at 46.1 µM. 120,000 tested, under 10 active; active = well fitted curve in the direction sought with a large enough effect in the signal ratio, not every such curve was filed as active; inconclusive = small, poorly fitted or top-dose-only effect, or a change in a side signal; inactive = no such curve, though single readings can be large or run the other way; the % refers to the signal ratio;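 also: cells stimulated with carbachol in lithium chloride buffer; plate controls were DMSO basal wells for no effect and reference inhibitor wells for full effect; higher means more IMPase inhibition seen as more IP1 and lower FRET ratio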
Target sequence (P97697 whole entry, looked up): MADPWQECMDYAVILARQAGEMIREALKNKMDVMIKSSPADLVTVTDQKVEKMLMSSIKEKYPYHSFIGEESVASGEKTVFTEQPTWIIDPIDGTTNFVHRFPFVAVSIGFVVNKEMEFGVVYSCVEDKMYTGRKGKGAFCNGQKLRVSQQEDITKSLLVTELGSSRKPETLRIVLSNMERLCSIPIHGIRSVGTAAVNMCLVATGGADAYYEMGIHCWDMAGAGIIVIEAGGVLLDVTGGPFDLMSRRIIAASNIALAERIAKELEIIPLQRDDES
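CHO-M1 cells (CHO stably expressing M1 receptor), compound up to 46 uM final, stimulated with carbachol (50 uM as added) in buffer with 50mM LiCl, pH 7.4, 30 min at 37C. Cytosolic IP1 read by TR-FRET; AC50 from Hill fits.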
ALOX12 inhib: inhibitors of human 12-lipoxygenase (ALOX12) | P18054 | purified 12-hLO, xylenol orange hydroperoxide absorbance | Potency, µM (top dose mostly 57.1 µM), inactives show at the highest dose activity change, negative = inhibition, usual class: inhibitors | hit rate 0.12% among 150,000 | AID 1452; also: potency is read from the fitted curve at half-maximal effect; nearly all actives have a fitted effect of over 55% in size
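Lipoxygenase turnover measured by absorbance at 573 and 405 nm after Fe-XO development. Human 12hLO 150 nM, arachidonate 40 uM, pH 7.0 Hepes buffer with detergent; 15 min compound preincubation, 30 min reaction.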
Active calls of the source: *; ? = inconclusive; . = not tested or not shown; [ ] = remark or other dose. Only a selection was taken, and hits are over-represented in it overall. Unless noted, calls follow the shape of the dose curve; as a rule, active = well fitted curve in the direction sought with a large enough effect; inconclusive = small, poorly fitted or top-dose-only effect, or another doubt; inactive = no such curve, though single readings can be large; an effect the other way counts as inactive or inconclusive. Unless noted, % is scaled to controls: 0 for no effect and ±100 for the full control effect.

SMILES	IMPase Li cell	PNC assembly inh	IMPase inh	ALOX12 inhib
CCN1CCCC1CN=Cc1c(O)n(-c2ccccc2)c(=O)c2ccccc12 (stereo unspecified)	51%[38.3 µM]	-92*	3	-2%
CCCC(=O)Nc1ccc(NC(=O)CCc2ccccc2)cn1	-4%[38.3 µM]	-114*	-5	0%
Cc1nc(CN(C)Cc2nc(Cc3ccccc3Cl)no2)cs1	7%	.	.	.
O=C(Nc1nnc(C(F)(F)F)s1)c1ccc(Br)s1	-2%	.	.	.
OCCNc1ncnc2c1ncn2[C@@H]1O[C@@H](CO)[C@H](O)[C@@H]1O	-5%	.	.	3%[11.4 µM]
Brc1ccc(-c2nc(-c3ccncc3)no2)o1	-8%[38.3 µM]	-89*	-5	-2%
CCOc1ccc(CSCCNC(=S)Nc2ccccc2)cc1	5%	-92*	16	?
Cc1cc2nc(SCC(=O)N(C)C)c3c(c2cc1C)CCCC3	9%[38.3 µM]	?	1	-11%
CCc1cc(C(C)=O)c(O)cc1OCCCCCC(C)(C)c1nn[nH]n1	4%	.	.	-4%
O=C(NCc1ccco1)C(=O)NCC1OCCCN1S(=O)(=O)c1ccccc1 (stereo unspecified)	-2%	-4	.	0%
COc1ccc(/C=N/n2cc(-c3ccc(OC)cc3)nc2N)cc1	16%[38.3 µM]	-129*	-8	-8%
Cc1nc(N2CCc3ccccc3C2)[nH]c(=O)c1Cc1ccccc1	-9%	.	.	.
O=C(NC(=S)Nc1nc2ccccc2s1)c1cccs1	9%	-100*	.	0%
CCn1c(CC(=O)Nc2cccc(OC)c2)nnc1SCC(=O)N1CCN(c2ccccc2)CC1	13%[38.3 µM]	-85*	-11	-4%
O=C1CSC(c2ccccc2[N+](=O)[O-])N1c1cccc(F)c1 (stereo unspecified)	-2%	.	.	.
O=C(NCc1ccccc1)c1ccc(-c2ccccc2C(F)(F)F)o1	3%	-84*	.	-4%[0.00818 µM]
Cc1cc(C(C)(C)C)cc(CNC2CCCCC2)c1O	-2%	.	.	4%[11.4 µM]
CCOC(=O)C1CCN(Cc2ccc(N(C)C)cc2)CC1	22%[38.3 µM]	-28	14	-5%
O=C(/C=C/c1ccc(Cl)cc1)NC(=S)Nc1ccc(NC(=O)c2ccco2)cc1	4%	-112*	-6	-3%
Cc1cc(Cl)ccc1C(=O)C1CCCN(C(=O)c2ccc3ncccc3c2)C1 (stereo unspecified)	18%	.	.	.
CNC(=S)NCCc1cc2c(OC)ccc(OC)c2[nH]c1=O	0%	.	.	.
Cc1sc(NC(=O)c2ccccc2)c(C(c2ccccn2)N2CCN(CCO)CC2)c1C (stereo unspecified)	-6%	18	12	1%
Cc1nn(-c2ccccc2)c(N2CCCC2)c1/C=N/NC(=S)Nc1ccccc1F	15%	-86*	.	3%
CCCC1C2CN(C(C)C)CC=C2C(C#N)=C(N)C1(C#N)C#N (stereo unspecified)	8%[38.3 µM]	-92*	-2	-17%
O=C(c1ccco1)N1CCN(C2CCCC2)CC1	-4%	-101*	2	-1%
SMILES	IMPase Li cell	PNC assembly inh	IMPase inh	ALOX12 inhib
CCCCCc1c(C)nc(N2CCc3ccccc3C2)[nH]c1=O	12%[38.3 µM]	-117*	2	3%
CCCCC(=O)Nc1ccc(NC(=S)NC(=O)CC(C)C)cc1OC	-3%	23	.	-4%
Brc1ccc(-c2nn3c(-c4ccncc4)nnc3s2)o1	.	29	-1	-1%
CCOCCn1c(-c2ccc(OC)cc2)nc2ccccc21	6%[38.3 µM]	-106*	-1	0%
O=C(CSc1ccc(-c2ccccc2)nn1)Nc1ccc2c(c1)OCCO2	-2%	-113*	.	-4%
CCOC(=O)C1=C(C)NC(=O)NC1c1ccc2c(c1)OCCO2 (stereo unspecified)	-10%[38.3 µM]	-100*	-3	-4%
O=C1CCCN1Cc1ncnn1-c1ccccc1	-2%	-100*	3	-1%
Cc1ccc2nc3c(cc(C#N)c(=O)n3CCN3CCOCC3)c(=O)n2c1	.	-122*	17	-3%
C=CCn1c(SCn2nnc3ccccc3c2=O)nnc1-c1ccc(F)cc1	0%[38.3 µM]	37	-1	-3%
Cn1ncc([N+](=O)[O-])c1C(=O)Nc1nc2ccccc2n1CCN1CCCCC1	7.9µM*	-4	8	-1%
O=C(N/N=C/c1ccc(O)cc1)c1ccc(NC(=O)c2ccccc2Br)cc1	-1%[38.3 µM]	-17	?	-6%
NC(=S)c1ccc[n+]([C@@H]2O[C@@H](COP(=O)([O-])OP(=O)(O)OC[C@H]3O[C@@H](n4cnc5c(N)ncnc54)[C@H](OP(=O)(O)O)[C@H]3O)C(O)C2O)c1 (stereo partly specified)	-11%	.	.	.
COc1ccc(OC)c(N(CC(=O)Nc2cccnc2)S(=O)(=O)c2ccc(OC)c(OC)c2)c1	23%[38.3 µM]	-109*	-6	0%
Cc1ccc(NC(NC(=O)Cc2ccccc2)C(Cl)(Cl)Cl)cc1 (stereo unspecified)	18%	-111*	-2	-2%
COc1ccccc1C(=O)C1Nc2ccccc2-c2nnc(SC)nc2O1 (stereo unspecified)	11%	-104*	-3	-10%
O=C(NCc1cccs1)C1CCN(c2ccc(S(=O)(=O)N3CCOCC3)cc2Cl)CC1	13%[38.3 µM]	-124*	7	-6%
OCc1cn(-c2ccccc2)nc1-c1ccc(-c2nn(-c3ccccc3)cc2CO)cc1	28µM*	22	0	-13%
COc1ccc(Br)cc1CN(C)C(C)C(=O)Nc1cccc(C(C)=O)c1 (stereo unspecified)	22%	.	.	.
COC(=O)CSc1ncnc2c1cnn2Cc1ccccc1	?	-1	?	-5%
CN1CCN(c2nc3c(c(=O)n(C)c(=O)n3C)n2C)CC1	-7%	.	.	-1%[11.4 µM]
COc1ccc(/C=N/n2cc(-c3ccccc3)nc2N)cc1	16%	?	3	0%
COc1nc(Nc2ccc(OC)c(Cl)c2)nc(OC)n1	27%[38.3 µM]	-81*	0	-4%
C/C(CC(=O)N(C(C)C)C(C)C)=N\NC(=O)COc1ccc(Br)cc1Br	21%	-109*	.	-8%
CCOC(=O)N1CCC(N2Cc3cccc(C(=O)Nc4ccc(F)cc4)c3C2=O)CC1	5%[38.3 µM]	41	6	-8%
CCOC(=O)C1=C(c2ccccc2)NC(=O)NC1c1ccc(OC)cc1 (stereo unspecified)	5%	.	.	.
SMILES	IMPase Li cell	PNC assembly inh	IMPase inh	ALOX12 inhib
O=[N+]([O-])c1ccc(O)c(/C=N/Nc2nc3ccccc3[nH]2)c1	9%	-93*	0	1%
O=C(c1ccc(Cl)cc1)N1CCN(C(=O)c2ccco2)CC1	5%[38.3 µM]	-100*	1	0%
Cc1ccc(C)c(/C(O)=C2\C(=O)C(=O)N(CCCN3CCOCC3)C2c2cccnc2)c1 (stereo unspecified)	29%[38.3 µM]	11	4	3%
CC(C)N1CCN(Cc2nc3c(s2)CCCC3)CC1CCO (stereo unspecified)	2%	.	.	.
O=C(c1ccc(Br)o1)N1CCN(C/C=C/c2ccccc2)CC1	2%[38.3 µM]	18	?	-16%
O=C(c1ccc(=O)n(Cc2ccccc2)n1)N1CCN(C/C=C/c2ccccc2)CC1	35%[38.3 µM]	-107*	6	-5%
